# High-throughput results: PubChem BioAssay, National Center for Advancing Translational Sciences (NCATS)
# The list is not random: actives were taken first. Their share in the collection is about 9.2%.
# FLuc counter: counter-screen for miR-21 project: firefly luciferase inhibitors or activators | purified FLuc, Km substrates, luminescence inhibition | Potency, µM (titrated, usually from 57.5 µM), hits mostly inhibitors | 360,000 tested, 6.9% active | AID 588342; also: nearly all actives have a fitted effect of over 55% in size
# Target sequence (P08659 whole entry, looked up): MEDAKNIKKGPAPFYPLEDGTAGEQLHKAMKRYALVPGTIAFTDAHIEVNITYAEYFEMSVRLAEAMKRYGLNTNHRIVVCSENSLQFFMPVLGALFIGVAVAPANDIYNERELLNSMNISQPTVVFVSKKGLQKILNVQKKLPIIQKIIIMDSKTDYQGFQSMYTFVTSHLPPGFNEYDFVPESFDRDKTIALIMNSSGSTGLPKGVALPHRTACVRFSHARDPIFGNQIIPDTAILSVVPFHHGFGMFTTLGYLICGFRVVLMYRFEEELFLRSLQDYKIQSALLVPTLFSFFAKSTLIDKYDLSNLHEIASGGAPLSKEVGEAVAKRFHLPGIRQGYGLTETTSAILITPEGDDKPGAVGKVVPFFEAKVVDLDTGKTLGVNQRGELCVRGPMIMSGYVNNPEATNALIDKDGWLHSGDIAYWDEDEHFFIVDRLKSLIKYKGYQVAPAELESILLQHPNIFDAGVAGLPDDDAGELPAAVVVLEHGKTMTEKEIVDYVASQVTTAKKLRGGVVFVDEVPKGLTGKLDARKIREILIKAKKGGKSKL
#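 Biochemical qHTS of compounds, final roughly 60 µM downward over six points, against 10 nM purified firefly luciferase using Km concentrations of substrates (10 uM D-luciferin, 10 uM ATP) in Tris acetate pH 7.5 buffer; luminescence output.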
# Rab9 promoter act: activates the Rab9 promoter | Huh7 Rab9 promoter-luciferase reporter, luminescence, 24 h | Potency, µM (series often up to 9.22 µM), most hits filed as activators | 320,000 tested, 2.8% active | AID 485297; also: nearly all actives have a fitted effect of over 60% in size
#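 Luminescence from Amplite-detected luciferase (10 minutes, ambient) reports Rab9 promoter activation. Before that, stable Rab9-luciferase Huh7 cells (1500/well, reduced-serum OP-MEM I plus 10% FBS) were exposed to compound for 24 hours at 37C.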
# NPC1 promoter act: activators of NPC1 promoter; 320,000 tested, 2.4% active; Huh7 NPC1 promoter luciferase reporter, 24 h; Potency, µM (doses to about 9.22 µM), actives largely listed as activators; also: nearly all actives have a fitted effect of over 60% in size
#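 NPC1 promoter–luciferase Huh7 cells; 24 h compound; luminescence.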
# SMN2 splice up: SMN2 splice variant enhancement | 210,000 tested, 2.8% active | HEK293 SMN2-luciferase splicing reporter, luminescence, 30-36 h | Potency, µM (doses to about 46.1 µM), hits mostly activators; also: nearly all actives have a fitted effect of over 55% in size
#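 HEK293 cells carry an SMN2 […]–luciferase reporter in which exon 7 inclusion puts luciferase in frame. Cells were plated 10-12 h before compound addition, then incubated 30-36 h at 37C. ONE-Glo luminescence was read; sodium butyrate at 4.5 mM final served as control.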
# ELG1 genotox: genotoxicity induction in ELG1-luciferase HEK293T cells; 330,000 tested, 1.3% active; Potency, µM (titrated, usually from 46 µM), usual class: activators; HEK293T ELG1-luciferase reporter, luminescence, 16 h; also: nearly all actives have a fitted effect of over 60% in size
#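 Luminescence read-out: rising ELG1-luciferase signal, reflecting elevated ELG1 protein under genetic stress, flags genotoxic compounds. Cells were treated for 16 hr at 37 °C before ONE-Glo detection.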
# ELG1 DNA repair: blocks ELG1-dependent DNA repair in HEK293T cells; HEK293T ELG1-luciferase reporter, luminescence, 16 h; DNA damage induced by 5-fluorouridine; Potency, µM (doses to about 46.1 µM), actives largely listed as inhibitors; 330,000 tested, 2.3% active; AID 504467; also: nearly all actives have a fitted effect of over 55% in size
#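 Reporter activity after DNA damage by 5-fluorouridine is monitored. Compound-treated cells incubate 16 hr at 37 °C, then ONE-Glo is added for 30 min before luminescence reading.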
# A number is an active result; . = inactive; ? = inconclusive; / = not tested or not shown; [ ] = remark or other dose. Calls follow the shape of the dose curve; as a rule, active = well fitted curve in the direction sought with a large enough effect; inconclusive = small, poorly fitted or top-dose-only effect, or another doubt; inactive = no such curve, though single readings can be large; an effect the other way counts as inactive or inconclusive.
SMILES,FLuc counter,Rab9 promoter act,NPC1 promoter act,SMN2 splice up,ELG1 genotox,ELG1 DNA repair
COc1ccc(CN2CCC(N(CCc3ccccc3)Cc3ccccc3)CC2)c(OC)c1,.,.,.,/,.,21µM
COc1cccc(Nc2ncnc3c2cnn3-c2cccc(C)c2)c1,17µM,?,?,.,.,.
COC(=O)[C@@H](NCc1cccc(CN([C@H](C(=O)OC)C(C)C)S(C)(=O)=O)c1)C(C)C,.,.,.,/,.,.
CSCc1nc2sc(C(=O)Nc3nc(C)cs3)c(C)c2c(=O)[nH]1,?,3.2µM,?,11µM,.,?
O=C(NCCc1ccccc1)c1ccccc1Cl,1.9µM,0.45µM,0.35µM,/,?,?
O=C(N/N=C/c1c[nH]c2ccccc12)c1cc(-c2ccccc2)n[nH]1,12µM,.,.,.,.,?
O=C(OCc1nc2ccccc2s1)c1ccccc1O,8.49µM,.,.,.,?,?
C/C(=C\C(=O)c1ccc(F)cc1)Nc1ccc(N2CCOCC2)cc1,.,.,.,.,.,.
COc1ccccc1C(=O)NNC(=O)c1ccc2ccccc2c1,12µM,.,.,/,.,.
COc1ccc(/C=N/Nc2nc(-c3cccc(S(=O)(=O)N4CCCC4)c3)cs2)cc1OC,?,.,.,.,.,?
CC(C)Cc1nnc(NC(=O)Nc2ccccc2)s1,16.9µM,3.16µM,?,11.2µM,?,?
O=C(CSc1nnc(Nc2ccccc2F)s1)Nc1cccc(S(=O)(=O)N2CCCCC2)c1,13.5µM,.,.,.,.,.
O=c1c(=Nc2ccccc2O)c(=O)c2ccccc12,.,3.55µM,?,11.2µM,?,?
COc1ccc(C(=O)Nc2nc3c(s2)Cc2cc(OC)ccc2-3)cc1,?,.,.,.,.,?
O=C(C1CCN(S(=O)(=O)c2cccc3nsnc23)CC1)N1CCc2ccccc21,.,.,.,.,.,?
Cc1ccc(S(=O)(=O)n2nc(-c3ccco3)nc2NCc2ccccc2Cl)cc1,.,/,/,?,/,/
Cc1ccsc1C(=O)NCCc1nnc2ccccn12,?,2.5µM,?,/,?,?
CCOC(=O)Cn1c(=O)n(C2CCCCC2)c2nc(-c3ccc(OCC)cc3)nc(C(N)=O)c21,.,/,/,/,/,/
COc1ccccc1N1CCN(S(=O)(=O)c2cc(-c3cc(C)no3)ccc2C)CC1,.,/,/,/,/,/
Cc1cc(NC(=O)C2CCCCC2)nc2c1c(=O)oc1ccccc12,.,.,.,.,.,.
O=C(COc1ccc(F)cc1Br)NCc1ccccn1,?,/,/,.,/,/
Cc1ccc(S(=O)(=O)N2CCCCC2)cc1NC(=O)c1ccc2c(=O)n3c(nc2c1)CCCCC3,.,.,.,.,.,12µM
COc1ccc(-c2noc(CCC(=O)Nc3cccnc3)n2)cc1,?,.,.,/,.,.
Oc1oc(-c2ccco2)nc1C=Nc1cccc(Cl)c1,15µM,.,.,.,.,.
COc1cc(/C=N/N2C(=O)c3ccccc3C2=O)ccc1O,12µM,.,.,.,.,.
SMILES,FLuc counter,Rab9 promoter act,NPC1 promoter act,SMN2 splice up,ELG1 genotox,ELG1 DNA repair
CC1(C)CCCC(C)(C)N1CC(O)COCCOc1ccc(Br)cc1 (configuration not stated),.,.,.,.,.,.
O=c1oc2ccc3ccccc3c2cc1-c1nnc(Nc2cccc(C(F)(F)F)c2)s1,.,/,/,.,/,/
O=C(/C=C/c1ccccc1O)c1ccc(Cl)cc1,3.38µM,.,.,/,.,.
Cc1cccc(NC(=S)/N=C(\N)Nc2nc(C)c3ccccc3n2)c1,?,.,.,.,.,.
CCC(=O)C1CCCN(C(=O)CCc2nnc(C3(c4ccc(Cl)cc4)CCC3)o2)C1 (configuration not stated),13µM,?,?,/,?,?
Nc1ccc(-c2ccc(C(=O)O)s2)cn1,19µM,.,.,.,.,?
COCCn1c(SCc2cc(=O)n3cc(C)ccc3n2)nc2ccccc2c1=O,.,.,.,.,.,.
O=c1sc2ccccc2n1CCCOc1ccccc1,11µM,2.5µM,3.2µM,?,.,?
CN(C(=O)c1ccco1)c1nc(-c2ccccc2)cs1,5.4µM,2µM,2.5µM,/,?,?
O=C(Nc1ccc2[nH]c(=S)sc2c1)c1ccccc1,?,?,2.8µM,11µM,?,?
COc1ccccc1N1CCN(C(=O)c2cc3c(=O)n(C)c4ccccc4c3s2)CC1,.,/,/,.,/,/
